Assay outcomes: PubChem, National Center for Advancing Translational Sciences (NCATS)
VDR inhibitor – blocks the human vitamin D receptor. P11473. VDR-SRC2-3 peptide fluorescence polarization, 2 h. Potency, µM, without a hit: max response, negative = inhibition, actives largely listed as inhibitors. actives 0.93% (n = 400,000)
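The screen uses fluorescence polarization to detect compounds that interfere with recruitment of the SRC2-3 coactivator peptide to VDR; plates are read after 2 h at room temperature.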
TDP1 block – inhibitors of human tyrosyl-DNA phosphodiesterase TDP1. Q9NUW8. recombinant TDP1, AlphaScreen DNA substrate cleavage. Potency, µM (titrated, usually from 130 µM), inactives show at the highest dose activity change, negative = inhibition, actives largely listed as inhibitors. actives 0.28% (n = 350,000); also: nearly all actives have a fitted effect of over 40% in size
Target sequence (Q9NUW8 whole entry, looked up): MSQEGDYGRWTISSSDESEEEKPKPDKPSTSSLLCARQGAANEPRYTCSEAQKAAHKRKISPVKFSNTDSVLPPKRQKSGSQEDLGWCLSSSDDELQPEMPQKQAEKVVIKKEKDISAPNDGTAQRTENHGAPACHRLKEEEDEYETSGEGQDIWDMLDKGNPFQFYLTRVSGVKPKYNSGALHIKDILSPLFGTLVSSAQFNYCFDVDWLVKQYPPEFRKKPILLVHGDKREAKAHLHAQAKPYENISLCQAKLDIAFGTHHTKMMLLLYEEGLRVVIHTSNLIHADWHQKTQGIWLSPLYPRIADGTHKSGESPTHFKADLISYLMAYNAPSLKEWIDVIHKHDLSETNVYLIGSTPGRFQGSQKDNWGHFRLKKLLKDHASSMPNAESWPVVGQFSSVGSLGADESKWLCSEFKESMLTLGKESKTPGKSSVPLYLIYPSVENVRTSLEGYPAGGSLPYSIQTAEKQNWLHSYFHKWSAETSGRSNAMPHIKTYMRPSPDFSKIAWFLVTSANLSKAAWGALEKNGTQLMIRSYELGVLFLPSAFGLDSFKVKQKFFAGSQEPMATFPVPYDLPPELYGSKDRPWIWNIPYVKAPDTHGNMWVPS
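Compounds were preincubated with Tdp1 (1 nM final) for 15 min at room temperature before substrate (15 nM final) started a 5 min reaction; beads (10 ug/ml final) were then added for 10 min before AlphaScreen detection.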
KAT2A inh – inhibitors of human GCN5L2 histone acetyltransferase. Q92830. GCN5L2 HAT assay, ThioGlo1 CoA-SH fluorescence. Potency, µM (doses to about 58.9 µM), without a hit: at the highest dose activity change, negative = inhibition, actives largely listed as inhibitors. actives 0.21% (n = 390,000). AID 504327
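GCN5L2 (20 nM) in 50mM HEPES pH 7.5, 0.1mM EDTA, 0.01% Tween-20 preincubated 15 min with compounds at room temperature. Reaction started with H3(1-25) 75uM, acetyl-CoA 70uM, ThioGlo1 50uM; CoA-thiol fluorescence (Ex340/Em540) read at 0 and 20 min.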
TDP1 cell CPT – DT40-hTDP1 cell growth loss with CPT | chicken DT40 Tdp1-/-;hTDP1 cells + 20 nM CPT, ATP luminescence, 48 h | AID 686979 | Potency, µM (doses to about 46.2 µM), for the others: at the highest dose activity change, negative = growth inhibition, hits mostly inhibitors | actives 12% (n = 420,000); also: nearly all actives have a fitted effect of over 55% in size
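Cell growth measured by CellTiter-Glo luminescence after a minimum 48 h, 37 C compound exposure with 20 nM CPT in Tdp1-knockout DT40 cells stably expressing hTDP1, seeded 400/well; qHTS titration format.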
PLK1 PBD inh – blocks phosphopeptide binding to human PLK1 polo-box domain; actives 2.8% (n = 360,000); P53350; Plk1 PBD binding of FITC phosphopeptide, fluorescence polarization; Potency, µM, inactives show max response, negative = inhibition, actives largely listed as inhibitors; also: series mostly up to about 57 µM; nearly all actives have a fitted effect of over 65% in size
TDP1 cell noCPT – qHTS for Inhibitors of human tyrosyl-DNA phosphodiesterase 1 (TDP1): qHTS in cells in absence of CPT. DT40 Tdp1-/- hTDP1 cells, no CPT, ATP luminescence, 48 h. Potency, µM (highest dose often 46.2 µM), for the others: top-dose activity change, negative = growth inhibition, hits mostly inhibitors. actives 15% (n = 420,000). AID 686978, 2013; also: nearly all actives have a fitted effect of over 55% in size
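Readout: luminescence from CellTiter-Glo after 30 min in the dark at RT. Cells: DT40 Tdp1-/- with stable hTDP1, 400/well. Exposure: compounds alone, ≥48 hr, 37 °C.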
Starred values were filed as active, the others as inactive; ? = inconclusive; . = not tested or not shown; [ ] = another dose, or the depositor's remark. Most compounds without a hit are left out; they make up all but 18% or so of the library. Calls follow the shape of the dose curve; as a rule, active = well fitted curve in the direction sought with a large enough effect; inconclusive = small, poorly fitted or top-dose-only effect, or another doubt; inactive = no such curve, though single readings can be large; an effect the other way counts as inactive or inconclusive. % is scaled to controls: 0 for no effect and ±100 for the full control effect; potency is read from the fitted curve at half-maximal effect.

SMILES | VDR inhibitor | TDP1 block | KAT2A inh | TDP1 cell CPT | PLK1 PBD inh | TDP1 cell noCPT
Cc1nc([N+](=O)[O-])c(Sc2nc3ccccc3n2C)n1Cc1ccccc1 | ? | 4.3% | 0.7% | ? | ? | 5.17µM*
COc1ccc(CC(=O)Nc2ccc(-c3noc(-c4cc(OC)c(OC)c(OC)c4)n3)cc2)cc1 | -1.9% | 0.0% | -9.6% | ? | 0.2% | ?
Cc1ccc(NS(=O)(=O)c2ccc3c(c2)CC(C)N3C(=O)C2CCC2)cc1Cl (centres undefined) | -5.4% | 7.5% | -19.2% | 16.4µM* | . | 10.3µM*
CCC(Sc1nncn1C)C(=O)Nc1nnc(-c2ccccc2Cl)s1 (centres undefined) | -8.7% | 4.1% | -6.3% | -29.0% | -3.7% | 9.6%
CCc1ccc(Sc2cc(C(=O)NCCN3CCOCC3)c3ccccc3n2)cc1 | 18.1% | -4.2% | -0.2% | ? | -7.9% | 14.6µM*
Cc1ccc2c(c1)[C@H]1[C@H](CO2)[C@H](c2ccccc2)[C@]2(C)C(=O)Nc3cc(F)ccc3C(=O)N12 | -15.2% | 2.9% | -5.8% | ? | -0.9% | ?
O=C(Nc1ccccc1)N1CCC2(CC1)CCN(C(=O)c1ccco1)CC2 | -13.1% | . | -8.3% | -21.6% | . | ?
COc1ccc2nc3cc(Cl)ccc3c(Nc3cc(C(C)C)c(O)cc3C)c2c1 | -13.1% | 8.7% | -6.0% | 23.1µM* | 7.2% | ?
Cc1nc(-c2ccc(S(=O)(=O)N3CCN(c4ccccc4)CC3)cc2)co1 | -15.9% | 2.1% | -0.6% | -23.3% | -15.7% | ?
CN(C)c1ccc(-c2csc(C(O)c3cccc(Cl)c3)n2)cc1 (centres undefined) | . | . | . | 20.6µM* | -4.7% | 20.6µM*
Cc1cc(Br)cn2c(Cc3ccccc3)c(-c3ccccc3)nc12 | . | . | . | 29.1µM* | -0.6% | ?
Cc1cccc2cc(CN(CCCN(C)C)C(=S)NCCc3ccccc3)c(=O)[nH]c12 | -13.2% | 4.9% | 16.9% | 20.6µM* | -0.4% | 16.4µM*
O=[N+]([O-])c1c(C(Cl)Cl)nn(-c2ccc(Cl)cc2)c1N1CCCCC1 | -4.3% | 2.7% | -6.3% | ? | -18.1% | 16.4µM*
CCOC1Cc2ccccc2N(C(N)=O)c2ccccc21 (centres undefined) | -19.3% | 1.8% | 0.0% | 2.2% | -0.2% | 3.4%
COc1ccc(COCC(O)CN2CCC(CN3C(=O)c4cccc5cccc(c45)C3=O)CC2)cc1OC (centres undefined) | -14.4% | 0.0% | 2.6% | ? | -6.6% | 20.6µM*
CCn1c(-c2ccccc2)c(C(=O)CCl)c2ccccc21 | ? | 2.3% | -8.0% | 3.66µM* | ? | 2.59µM*
O=C(Nc1cccc(Cl)c1)Nc1ccc(Br)cc1F | 4.0% | -5.5% | 1.7% | 20.6µM* | -4.1% | 11.6µM*
CCOC(=O)C1=C(N)n2c(s/c(=C\c3ccco3)c2=O)=C(C(=O)OC(C)C)C1c1ccco1 (centres undefined) | 28.1% | 12.9%[56.1 µM] | -8.3% | ? | -8.8% | 20.6µM*
Cc1ccc(N2C(=O)CC(Sc3nc4ccccc4o3)C2=O)cc1Cl (centres undefined) | 7.2% | -3.2% | -17.8% | 4.11µM* | -26.1% | 3.26µM*
CCN(c1ccc2c(c1)OCO2)S(=O)(=O)c1cc2c(cc1Br)CCN2C(=O)C1CC1 | -13.2% | . | . | 16.4µM* | -10.6% | 20.6µM*
COC(=O)[C@@]1(Cc2ccc(F)cc2)[C@H]2c3cc(C(=O)N4CCCC4)n(Cc4c(CO)[nH]cc(C)c4=O)c3C[C@H]2CN1C(=O)c1ccccc1 | . | 13.5% | . | . | . | .
CCOC(=O)[C@]12CCC=C1N(Cc1cccc3ccccc13)C(=O)[C@H](CC(=O)NCC13CC4CC(CC(C4)C1)C3)C2 | . | . | . | 20.6µM* | -0.1% | ?
COc1ccccc1-c1cc2nc(C)c(CCC(=O)NCc3ccc(F)cc3)c(C)n2n1 | 5.7% | . | 19.0% | ? | -13.3% | ?
